# Assay results reported in the supplement of paper PMC8728848.
# The entries come from a sample that favours the strongest signals as a whole.
# B1: UDA (Urtica dioica), P11218 (protein)
# chain: MMMRFLSAVVIMSSAMAVGLVSAQRCGSQGGGGTCPALWCCSIWGWCGDSEPYCGRTCENKCWSGERSDHRCGAAVGNPPCGQDRCCSVHGWCGGGNDYCSGSKCQYRCSSSVRGPRVALSGNSTANSIGNVVVTEPLFDQMFSHRKDCPSQGFYSYHSFLVAAESFPAFGTIGDVATRKREVAAFLAHISQATSGERSDVENPHAWGLCHINTTTVTENDFCTSSDWPCAAGKKYSPRGPIQLTHNFNYGLAGQAIGEDLIQNPDLVEKDPIISFKTALWFWMSQHDNKPSCHDIVLNANSAANRIPNKGVIGNIISRAFGHDDFAVRSSSIGFYKRYCDMLGVSYGHDLKYWFDNTPSSEFQRIQMRVAA
# Experiments:
# Test in all cases: glycan array binding signal (z-score within array); higher = stronger binding
# Settings in all cases: glycan notation: IUPAC condensed, linker removed
# [1] = target: Fuc(a1-2)Gal(b1-3)GalNAc(b1-3)Gal
# How it was run: (§1)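 Glycan array data came from 3228 arrays in the Consortium for Functional Glycomics database, and only arrays with an available protein sequence were kept. Glycan names were put into IUPAC-condensed notation, and columns mapping to the same glycan were averaged. The binding signal is a within-array Z-score, averaged across arrays of one protein sequence run at different concentrations or buffers and across linkers. A negative Z-score can be read as non-binding.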
# [2] = target: Fuc(a1-2)Gal(b1-3)GlcNAc(b1-3)[Gal(b1-4)GlcNAc(b1-6)]Gal(b1-4)Glc
# How it was run: as §1
# [3] = target: Fuc(a1-2)Gal(b1-3)GlcNAc6S
# How it was run: as §1
# [4] = target: Fuc(a1-2)Gal(b1-4)GlcNAc(b1-2)[Fuc(a1-2)Gal(b1-4)GlcNAc(b1-4)]Man(a1-3)[Fuc(a1-2)Gal(b1-4)GlcNAc(b1-2)Man(a1-6)]Man(b1-4)GlcNAc(b1-4)GlcNAc
# How it was run: as §1
# [5] = target: Fuc(a1-2)Gal6S(b1-3)GlcNAc
# How it was run: as §1
# [6] = target: Fuc(a1-2)[Gal(a1-3)]Gal(b1-3)GlcNAc
# How it was run: as §1
# [7] = target: Fuc(a1-2)[GalNAc(a1-3)]Gal(b1-4)GlcNAc(b1-3)Gal(b1-4)GlcNAc
# How it was run: as §1
# [8] = target: Fuc(a1-3)[Gal(b1-4)]GlcNAc(b1-2)Man(a1-3)[Fuc(a1-3)[Gal(b1-4)]GlcNAc(b1-2)Man(a1-6)]Man(b1-4)GlcNAc(b1-4)GlcNAc
# How it was run: as §1
# [9] = target: Fuc(a1-3)[GalNAc(b1-4)]GlcNAc
# How it was run: as §1
# Fuc(a1-4)GlcNAc = target: Fuc(a1-4)GlcNAc
# How it was run: as §1
# Gal(a1-3)Gal = target: Gal(a1-3)Gal
# How it was run: as §1
# [10] = target: Gal(a1-3)Gal(b1-3)GlcNAc(b1-3)GalNAc
# How it was run: as §1
# [11] = target: Gal(a1-3)Gal(b1-4)[Fuc(a1-3)]GlcNAc
# How it was run: as §1
# Gal(a1-4)Gal(b1-4)GlcNAc = target: Gal(a1-4)Gal(b1-4)GlcNAc
# How it was run: as §1
# Gal(b1-3)GalNAc(b1-3)Gal = target: Gal(b1-3)GalNAc(b1-3)Gal
# How it was run: as §1
# [12] = target: Gal(b1-3)GalNAc(b1-4)Gal(b1-4)Glc
# How it was run: as §1
# [13] = target: Gal(b1-3)GalNAc(b1-4)[Neu5Ac(a2-3)]Gal(b1-4)Glc
# How it was run: as §1
# [14] = target: Gal(b1-3)GlcNAc(a1-6)Gal(b1-4)GlcNAc
# How it was run: as §1
# [15] = target: Gal(b1-3)GlcNAc(b1-2)Man(a1-3)[Gal(b1-3)GlcNAc(b1-2)Man(a1-6)]Man(b1-4)GlcNAc(b1-4)GlcNAc
# How it was run: as §1
# [16] = target: Gal(b1-3)GlcNAc(b1-2)Man(a1-3)[Gal(b1-3)GlcNAc(b1-2)Man(a1-6)]Man(b1-4)GlcNAc(b1-4)[Fuc(a1-6)]GlcNAc
# How it was run: as §1
# [17] = target: Gal(b1-3)GlcNAc(b1-6)[Gal(b1-3)]GalNAc
# How it was run: as §1
# [18] = target: Gal(b1-3)[Neu5Ac(b2-6)]GalNAc
# How it was run: as §1
# Gal(b1-4)GlcNAc = target: Gal(b1-4)GlcNAc
# How it was run: as §1
# [19] = target: Gal(b1-4)GlcNAc(b1-2)Man(a1-3)[Man(a1-6)]Man(b1-4)GlcNAc(b1-4)GlcNAc
# How it was run: as §1
# [20] = target: Gal(b1-4)GlcNAc(b1-2)[Gal(b1-4)GlcNAc(b1-4)]Man(a1-3)[GlcNAc(b1-4)][Gal(b1-4)GlcNAc(b1-2)[Gal(b1-4)GlcNAc(b1-6)]Man(a1-6)]Man(b1-4)GlcNAc(b1-4)GlcNAc
# How it was run: as §1
# [21] = target: Gal(b1-4)GlcNAc(b1-3)Gal(b1-4)GlcNAc(b1-3)Gal(b1-4)GlcNAc(b1-3)Gal(b1-4)GlcNAc(b1-3)Gal(b1-4)GlcNAc(b1-2)Man(a1-3)[Gal(b1-4)GlcNAc(b1-3)Gal(b1-4)GlcNAc(b1-3)Gal(b1-4)GlcNAc(b1-3)Gal(b1-4)GlcNAc(b1-3)Gal(b1-4)GlcNAc(b1-2)Man(a1-6)]Man(b1-4)GlcNAc(b1-4)[Fuc(a1-6)]GlcNAc
# How it was run: as §1
# [22] = target: Gal3S(b1-4)[Fuc(a1-3)]GlcNAc
# How it was run: as §1
# GalNAc(a1-3)GalNAc = target: GalNAc(a1-3)GalNAc
# How it was run: as §1
# [23] = target: GalNAc(a1-3)GalNAc(b1-3)Gal(a1-4)Gal(b1-4)GlcNAc
# How it was run: as §1
# GlcA(b1-3)Gal = target: GlcA(b1-3)Gal
# How it was run: as §1
binder,measurement,setting,value
B1,glycan array binding signal (z-score),[1],-0.215
same,glycan array binding signal (z-score),[2],-0.109
same,glycan array binding signal (z-score),[3],-0.182
same,glycan array binding signal (z-score),[4],-0.161
same,glycan array binding signal (z-score),[5],-0.184
same,glycan array binding signal (z-score),[6],-0.167
same,glycan array binding signal (z-score),[7],-0.054
same,glycan array binding signal (z-score),[8],-0.165
same,glycan array binding signal (z-score),[9],-0.172
same,glycan array binding signal (z-score),Fuc(a1-4)GlcNAc,-0.178
same,glycan array binding signal (z-score),Gal(a1-3)Gal,-0.189
same,glycan array binding signal (z-score),[10],-0.177
same,glycan array binding signal (z-score),[11],-0.183
same,glycan array binding signal (z-score),Gal(a1-4)Gal(b1-4)GlcNAc,-0.101
same,glycan array binding signal (z-score),Gal(b1-3)GalNAc(b1-3)Gal,-0.178
same,glycan array binding signal (z-score),[12],-0.186
same,glycan array binding signal (z-score),[13],-0.189
same,glycan array binding signal (z-score),[14],-0.166
same,glycan array binding signal (z-score),[15],0.04
same,glycan array binding signal (z-score),[16],-0.156
same,glycan array binding signal (z-score),[17],-0.177
same,glycan array binding signal (z-score),[18],-0.187
same,glycan array binding signal (z-score),Gal(b1-4)GlcNAc,0.006
same,glycan array binding signal (z-score),[19],4.63
same,glycan array binding signal (z-score),[20],-0.17
same,glycan array binding signal (z-score),[21],1.52
same,glycan array binding signal (z-score),[22],-0.184
same,glycan array binding signal (z-score),GalNAc(a1-3)GalNAc,-0.191
same,glycan array binding signal (z-score),[23],-0.177
same,glycan array binding signal (z-score),GlcA(b1-3)Gal,-0.173
